Values joined by “and” are separate entries in the source; they are usually repeats but may differ in a detail not shown here. Identical values can stand only once. Inconclusive results are not listed. Entries that show only a call come without a potency. Where a structure was tested more than once in an assay, its records may differ in their call. Active and inactive are the calls of the source. Unless noted, calls come from the whole dose curve.
Columns and labels:
[1] = Nuclear factor erythroid 2-related factor 2/antioxidant responsive element (Nrf2/ARE) small molecule agonists: qHTS cell viability counter screen in human keratinocytes (AID 1919968; active = well fitted curve in the direction sought with a large enough effect in the repeat runs; an effect the other way counts as inactive or inconclusive; note: nearly all actives have a fitted effect of over 55% in size; note: potency is the fitted concentration of half-maximal effect)
How it was run: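 CellTiter-Fluor fluorescence, read 1 h after reagent, gave viability in the same wells as the ARE-luciferase assay. KeratinoSens cells (1,500/well) had 23 h compound exposure at 37 C/5% CO2 following 5 h plating.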

[2] = Nuclear factor erythroid 2-related factor 2/antioxidant responsive element (Nrf2/ARE) small molecule agonists: luciferase reporter gene qHTS assay in human keratinocytes (AID 1919969); note: nearly all actives have a fitted effect of over 35% in size; note: potency is the fitted concentration of half-maximal effect
[3] = target: Gonadotropin-releasing hormone receptor (Homo sapiens) (UniProt P30968); experiment: Human gonadotropin-releasing hormone receptor (GnRHR) small molecule agonists, calcium flux assay in GnRHR-HEK293 cells (AID 1920063); note: nearly all actives have a fitted effect of over 35% in size
How it was run: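 Agonist mode: compounds at 15 concentrations, in triplicate, went onto calcium dye-loaded GnRHR-HEK293 cells. Intracellular calcium was then followed as 480/540 nm fluorescence at 1 s intervals over 3 min.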

[4] = target: KiSS-1 receptor (Homo sapiens) (UniProt Q969F8); experiment: Human kisspeptin (KISS1R) small molecule agonists, calcium flux assay in KISS1R-HEK293 cells (AID 1920064; active = well fitted curve in the direction sought with a large enough effect in the repeat runs; an effect the other way counts as inactive or inconclusive)
How it was run: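 Agonist mode: intracellular calcium rise tracked at 1 s intervals over 3 min (480/540 nm) immediately after compound addition to dye-loaded KISS1R-HEK293 stable cells. Each compound tested at 15 concentrations in triplicate.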

[5] = G protein-coupled receptor (GPCR) small molecule agonists, calcium flux assay: HEK293 wild type cell line counter screen (AID 1920065)
How it was run: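 Calcium flux counter screen: compound added in agonist mode at 15 concentrations in triplicate to dye-loaded parental HEK293 cells. Fluorescence (480/540) read kinetically for 3 min; ATP served as positive control.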

[6] = p53 small molecule agonists, cell-based qHTS assay with human liver microsomes (AID 1963577);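 note: p53 response element beta-lactamase reporter cells with liver microsomes plus NADPH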
How it was run: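 With metabolic activation: human liver microsomes (0.5 mg/mL final) plus NADPH (0.5 mg/mL final) added alongside compounds to p53RE-bla cells; 16 h 37 C exposure; beta-lactamase read by LiveBLAzer fluorescence.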

[7] = p53 small molecule agonists, cell-based qHTS assay with rat liver microsomes (AID 1963578)
How it was run: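 Metabolic activation by rat liver microsomes and NADPH, each 0.5 mg/mL final, added right after compounds to p53RE-bla reporter cells (4,000/well, plated 5 h earlier). 16 h at 37 C, then LiveBLAzer substrate for 2 h at room temperature in the dark; fluorescence read-out.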

[8] = p53 small molecule agonists, cell-based qHTS assay with human liver microsomes: qHTS cell viability counter screen (AID 1963579); note: nearly all actives have a fitted effect of over 45% in size
How it was run: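 Metabolic activation used human liver microsomes and NADPH, both 0.5 mg/mL final, over 16 hours at 37 C on p53RE-bla cells (4,000/well). Cytotoxicity measured by CellTiter-Glo luminescence, 30 min at room temperature.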

[9] = p53 small molecule agonists, cell-based qHTS assay: qHTS cell viability counter screen (AID 1963581); note: nearly all actives have a fitted effect of over 45% in size
How it was run: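 Counter screen read by CellTiter-Glo luminescence (ATP content, 30 min at room temperature), run in the same wells as the beta-lactamase reporter read. HCT-116 p53RE-bla cells saw compounds for 16 h at 37 C.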

[10] = p53 small molecule agonists, cell-based qHTS assay (AID 1963582; active = well fitted activation curve with a large enough effect in the signal ratio in the repeat runs, not every such curve was filed as active; the % refers to the signal ratio)
How it was run: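 Read-out is beta-lactamase FRET fluorescence after 2 h at room temperature with LiveBLAzer B/G substrate. p53 response element-bla cells were treated 16 h at 37 C with compounds in DMSO, added 5 h after seeding.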

[11] = target: 5-hydroxytryptamine receptor 2A (Homo sapiens) (UniProt P28223); experiment: 5-hydroxytryptamine receptor 2A (HTR2A) small molecule antagonists, cell-based qHTS assay (AID 1963586); note: nearly all actives have a fitted effect of over 45% in size
How it was run: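 CHO cells stably expressing human HTR2A were plated for 18 h at 37 C, then loaded with calcium dye for 1 h. Compounds were preincubated 5 min at room temperature before DOI (4 nM solution) was added. Kinetic fluorescence was read for 3 min.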

[12] = target: 5-hydroxytryptamine receptor 2A (Homo sapiens) (UniProt P28223); experiment: 5-hydroxytryptamine receptor 2A (HTR2A) small molecule agonists, cell-based qHTS assay (AID 1963587); note: nearly all actives have a fitted effect of over 30% in size
How it was run: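 CHO cells stably expressing human HTR2A, plated 18 h, loaded with calcium dye 1 h at 37 C. Agonist mode: compounds added and intracellular calcium fluorescence recorded kinetically for 2 min at 1 sec intervals.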

[13] = target: Muscarinic acetylcholine receptor M1 (Homo sapiens) (UniProt P11229); experiment: Cholinergic receptor muscarinic 1 (CHRM1) small molecule antagonists, cell-based qHTS assay (AID 1963588); note: nearly all actives have a fitted effect of over 40% in size; note: potency is the fitted concentration of half-maximal effect
How it was run: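 Compounds were tested at 15 concentrations in three independent runs. Dye-loaded CHRM1-CHO cells were exposed 5 min at room temperature before stimulation by acetylcholine added at 50nM. Intracellular calcium was read kinetically on FDSS for 3 min.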

[14] = target: Muscarinic acetylcholine receptor M1 (Homo sapiens) (UniProt P11229); experiment: Cholinergic receptor muscarinic 1 (CHRM1) small molecule agonists, cell-based qHTS assay (AID 1963589); note: nearly all actives have a fitted effect of over 35% in size
How it was run: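 Agonist-mode calcium-flux screen: compounds at 15 concentrations, three independent runs, were pin-transferred onto dye-loaded human CHRM1-CHO cells. Fluorescence was then recorded kinetically every second over minutes.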

[15] = cAMP Responsive Elements (CRE) small molecule agonists, cell-based qHTS assay (AID 1963590)
How it was run: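 Agonist mode: compound added to CRE-bla HEK 293T cells (2,000/well, 18 h after plating) for 3 h at 37 C/5% CO2. Reporter activity detected via FRET beta-lactamase substrate, 2 h room-temperature loading.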

[16] = cAMP Responsive Elements (CRE) small molecule antagonists, cell-based qHTS assay (AID 1963591; active = well fitted inhibition curve with a large enough effect in the signal ratio in the repeat runs, not every such curve was filed as active; the % refers to the signal ratio)
How it was run: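 Antagonist mode: compounds are added alongside the adenylyl cyclase activator NKH477 (0.25 uM final) to CRE-bla HEK293T cells for 3 h. LiveBLAzer FRET substrate, 2 h at room temperature, reports bla expression.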

[17] = target: Beta-2 adrenergic receptor (Homo sapiens) (UniProt P07550); experiment: Adrenergic beta2 receptor (ADRB2) small molecule antagonists, cell-based qHTS assay (AID 1963592); note: series mostly up to about 92 µM; nearly all actives have a fitted effect of over 50% in size
How it was run: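 Assay format: CHO-ADRB2 cells, 18-20hr seeding at 37C/5% CO2, then compound plus 1nM isoproterenol agonist mix for 0.5hr RT. Homogeneous time-resolved fluorescence cAMP detection after 1hr, expressed as 665/615 nm ratio.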

[18] = target: D(2) dopamine receptor (Homo sapiens) (UniProt P14416); experiment: Dopamine D2 receptor (DRD2) small molecule agonists, cell-based qHTS assay (AID 1963594); note: nearly all actives have a fitted effect of over 35% in size
How it was run: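 HEK293 cells stably expressing human DRD2, pre-treated with PDE inhibitor Ro20-1724 (0.1 mM final) and compound 10 min at room temperature, then stimulated with NKH477 (200nM […]) for 30 min. cAMP read by HTRF (665/620 nm).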

[19] = target: D(2) dopamine receptor (Homo sapiens) (UniProt P14416); experiment: Dopamine D2 receptor (DRD2) small molecule antagonists, cell-based qHTS assay (AID 1963595; active = well fitted inhibition curve with a large enough effect in the signal ratio in the repeat runs, with a control signal flat; the % refers to the signal ratio)
How it was run: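 DRD2-HEK293; 0.1 mM Ro20-1724; cpd 10 min RT; NKH477 200 nM + quinpirole 12 nM, 30 min RT; HTRF cAMP (cAMP-d2/anti-cAMP cryptate), 665/620 nm ratio after 1 h.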

[20] = p53 small molecule agonists, cell-based qHTS assay with rat liver microsomes: qHTS cell viability counter screen (AID 1963580); note: nearly all actives have a fitted effect of over 45% in size
How it was run: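 Cytotoxicity counter screen: intracellular ATP measured by CellTiter-Glo luminescence in the same wells as the beta-lactamase reporter read, on HCT-116 p53RE-bla cells exposed 16 h at 37 C to compounds with rat liver microsomes and NADPH, each 0.5 mg/mL final.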

Sequence of D(2) dopamine receptor (Homo sapiens) (P14416 whole entry, looked up): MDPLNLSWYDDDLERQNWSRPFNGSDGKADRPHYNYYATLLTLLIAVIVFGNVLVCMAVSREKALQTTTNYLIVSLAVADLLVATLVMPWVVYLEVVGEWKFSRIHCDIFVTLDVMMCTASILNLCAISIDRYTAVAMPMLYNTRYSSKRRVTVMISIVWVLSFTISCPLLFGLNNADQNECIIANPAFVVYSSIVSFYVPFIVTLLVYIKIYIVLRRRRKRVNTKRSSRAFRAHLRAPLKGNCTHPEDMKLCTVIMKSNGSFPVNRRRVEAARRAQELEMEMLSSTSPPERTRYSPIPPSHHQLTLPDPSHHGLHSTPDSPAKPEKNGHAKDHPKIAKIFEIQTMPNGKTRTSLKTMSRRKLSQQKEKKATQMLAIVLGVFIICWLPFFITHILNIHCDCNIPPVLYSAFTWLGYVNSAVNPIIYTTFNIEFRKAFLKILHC
Sequence of KiSS-1 receptor (Homo sapiens) (Q969F8 whole entry, looked up): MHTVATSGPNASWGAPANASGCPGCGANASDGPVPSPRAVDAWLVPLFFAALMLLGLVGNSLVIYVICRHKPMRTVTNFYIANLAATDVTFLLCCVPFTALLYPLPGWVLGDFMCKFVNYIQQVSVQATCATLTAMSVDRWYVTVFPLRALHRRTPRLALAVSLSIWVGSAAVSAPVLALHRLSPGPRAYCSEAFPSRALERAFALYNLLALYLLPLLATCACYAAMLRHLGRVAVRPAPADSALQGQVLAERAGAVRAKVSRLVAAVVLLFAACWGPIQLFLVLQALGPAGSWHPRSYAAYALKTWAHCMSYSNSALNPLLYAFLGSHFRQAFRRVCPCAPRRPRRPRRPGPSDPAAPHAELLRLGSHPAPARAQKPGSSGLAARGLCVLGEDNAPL
Sequence of Beta-2 adrenergic receptor (Homo sapiens) (P07550 whole entry, looked up): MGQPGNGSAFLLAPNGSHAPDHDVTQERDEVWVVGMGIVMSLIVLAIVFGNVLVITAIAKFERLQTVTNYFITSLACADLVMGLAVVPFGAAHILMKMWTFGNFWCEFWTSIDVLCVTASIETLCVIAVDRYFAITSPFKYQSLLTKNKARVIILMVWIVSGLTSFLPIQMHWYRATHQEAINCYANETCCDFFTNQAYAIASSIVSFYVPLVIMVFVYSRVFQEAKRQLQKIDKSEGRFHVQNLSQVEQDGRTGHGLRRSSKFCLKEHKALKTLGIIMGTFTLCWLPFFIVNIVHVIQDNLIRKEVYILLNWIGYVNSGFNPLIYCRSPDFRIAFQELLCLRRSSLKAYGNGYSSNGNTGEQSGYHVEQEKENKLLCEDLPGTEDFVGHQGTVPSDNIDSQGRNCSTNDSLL
Sequence of 5-hydroxytryptamine receptor 2A (Homo sapiens) (P28223 whole entry, looked up): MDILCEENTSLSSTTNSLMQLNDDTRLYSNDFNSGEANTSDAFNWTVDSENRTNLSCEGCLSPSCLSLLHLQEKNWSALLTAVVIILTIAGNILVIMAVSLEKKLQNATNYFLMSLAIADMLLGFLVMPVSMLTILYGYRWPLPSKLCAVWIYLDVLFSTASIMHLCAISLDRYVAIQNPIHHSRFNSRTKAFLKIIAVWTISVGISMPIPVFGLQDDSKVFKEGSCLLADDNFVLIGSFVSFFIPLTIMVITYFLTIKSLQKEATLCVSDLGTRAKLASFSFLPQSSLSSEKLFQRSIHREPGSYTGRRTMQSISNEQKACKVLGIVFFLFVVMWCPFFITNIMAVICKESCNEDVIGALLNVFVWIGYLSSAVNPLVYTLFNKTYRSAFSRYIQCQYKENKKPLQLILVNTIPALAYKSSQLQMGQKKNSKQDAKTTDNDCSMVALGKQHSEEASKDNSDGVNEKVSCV
Sequence of Muscarinic acetylcholine receptor M1 (Homo sapiens) (P11229 whole entry, looked up): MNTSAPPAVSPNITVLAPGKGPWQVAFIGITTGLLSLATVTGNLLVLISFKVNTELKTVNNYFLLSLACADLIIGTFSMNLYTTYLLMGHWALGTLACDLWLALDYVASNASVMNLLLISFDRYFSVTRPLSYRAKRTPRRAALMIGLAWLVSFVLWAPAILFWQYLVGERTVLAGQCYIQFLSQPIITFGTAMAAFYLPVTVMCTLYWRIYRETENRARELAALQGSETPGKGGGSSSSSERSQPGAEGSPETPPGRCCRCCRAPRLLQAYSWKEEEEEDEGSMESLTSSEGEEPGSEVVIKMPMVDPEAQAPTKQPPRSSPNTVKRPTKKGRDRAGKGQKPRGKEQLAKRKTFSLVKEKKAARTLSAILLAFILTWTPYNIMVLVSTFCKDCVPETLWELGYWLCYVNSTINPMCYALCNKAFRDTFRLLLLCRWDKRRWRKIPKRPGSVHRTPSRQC
Sequence of Gonadotropin-releasing hormone receptor (Homo sapiens) (P30968 whole entry, looked up): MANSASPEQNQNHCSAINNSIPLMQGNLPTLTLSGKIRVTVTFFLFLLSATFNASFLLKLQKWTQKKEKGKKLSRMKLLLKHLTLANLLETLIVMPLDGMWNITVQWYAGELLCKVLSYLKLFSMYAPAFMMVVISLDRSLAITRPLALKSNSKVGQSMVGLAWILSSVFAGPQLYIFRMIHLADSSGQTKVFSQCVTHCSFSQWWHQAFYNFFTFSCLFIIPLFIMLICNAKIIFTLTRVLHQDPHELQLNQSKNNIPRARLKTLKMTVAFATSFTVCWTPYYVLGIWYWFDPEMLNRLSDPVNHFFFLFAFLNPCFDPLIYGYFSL

For `CC(C)(C)c1cccc(C(C)(C)C)c1O`, the Potency [1] was “inactive”, the Potency [2] was “inactive” and the Potency [3] was “inactive”. For the same compound, the Potency [4] was “inactive”, the Potency [5] was “inactive” and the Potency [6] was “inactive”. The Potency [7] was “inactive”, the Potency [8] was “inactive” and the Potency [9] was “inactive”. For the same compound, the Potency [10] was “inactive”, the Potency [11] was “inactive” and the Potency [12] was “inactive”. For the same compound, the Potency [13] was 231 nM (active) and inactive, the Potency [14] was “inactive” and the Potency [15] was “inactive”. The Potency [16] was “inactive”, the Potency [17] was “inactive” and the Potency [18] was “inactive”. For the same compound, the Potency [19] was “inactive”.

For `CCCCCCOCCO`, the Potency [1] was “inactive”, the Potency [2] was “inactive” and the Potency [3] was “inactive”. For the same compound, the Potency [4] was “inactive”, the Potency [5] was “inactive” and the Potency [6] was “inactive”. The Potency [7] was “inactive”, the Potency [8] was “inactive” and the Potency [9] was “inactive”. The Potency [10] was “inactive”, the Potency [11] was “inactive” and the Potency [12] was “inactive”. The Potency [13] was “inactive”, the Potency [15] was “inactive” and the Potency [16] was “inactive”. For the same compound, the Potency [17] was “inactive”, the Potency [18] was “inactive” and the Potency [19] was “inactive”.

In the case of `Cc1cccc(Nc2cc(Cl)nc(SCC(=O)O)n2)c1C`, the Potency [1] was “inactive”, the Potency [2] was “inactive” and the Potency [3] was “inactive”. For the same compound, the Potency [4] was “inactive”, the Potency [5] was “inactive” and the Potency [6] was “inactive”. For the same compound, the Potency [7] was “inactive”, the Potency [8] was “inactive” and the Potency [20] was “inactive”. The Potency [17] was “inactive”, the Potency [18] was “inactive” and the Potency [19] was “inactive”.

With `C=CC(=O)OCCOCCOCCOCCOC(=O)C=C` the Potency [1] was 61.4 µM (active) and 48.1 µM (active), the Potency [2] was 24.5 µM (active) and 27.1 µM (active) and the Potency [3] was “inactive”. For the same compound, the Potency [4] was “inactive”, the Potency [5] was “inactive” and the Potency [6] was “inactive”. The Potency [7] was “inactive”, the Potency [8] was “inactive” and the Potency [20] was “inactive”. The Potency [10] was “inactive”, the Potency [11] was “inactive” and the Potency [12] was “inactive”. The Potency [13] was “inactive”, the Potency [14] was “inactive” and the Potency [17] was “inactive”. For the same compound, the Potency [18] was “inactive” and the Potency [19] was “inactive”.

With `Nc1nc2ccccc2[nH]1` the Potency [1] was “inactive”, the Potency [2] was “inactive” and the Potency [3] was “inactive”. The Potency [4] was “inactive”, the Potency [5] was “inactive” and the Potency [6] was “inactive”. The Potency [7] was “inactive”, the Potency [8] was “inactive” and the Potency [20] was “inactive”. For the same compound, the Potency [11] was “inactive”, the Potency [12] was “inactive” and the Potency [13] was “inactive”. The Potency [14] was “inactive”, the Potency [15] was “inactive” and the Potency [17] was “inactive”. For the same compound, the Potency [18] was “inactive” and the Potency [19] was “inactive”.

For `CC(C)(CO)CO`, the Potency [1] was “inactive”, the Potency [2] was “inactive” and the Potency [3] was “inactive”. For the same compound, the Potency [4] was “inactive”, the Potency [5] was “inactive” and the Potency [6] was “inactive”. The Potency [7] was “inactive”, the Potency [8] was “inactive” and the Potency [9] was “inactive”. The Potency [10] was “inactive”, the Potency [11] was “inactive” and the Potency [12] was “inactive”. The Potency [13] was “inactive”, the Potency [14] was “inactive” and the Potency [15] was “inactive”. For the same compound, the Potency [17] was “inactive”, the Potency [18] was “inactive” and the Potency [19] was “inactive”.

With `C=CC(=O)NC(C)(C)CS(=O)(=O)O` the Potency [1] was “inactive”, the Potency [2] was “inactive” and the Potency [3] was “inactive”. The Potency [4] was “inactive”, the Potency [5] was “inactive” and the Potency [6] was “inactive”. For the same compound, the Potency [7] was “inactive”, the Potency [8] was “inactive” and the Potency [20] was “inactive”. For the same compound, the Potency [10] was “inactive”, the Potency [11] was “inactive” and the Potency [13] was “inactive”. For the same compound, the Potency [14] was “inactive”, the Potency [15] was “inactive” and the Potency [16] was “inactive”. For the same compound, the Potency [17] was “inactive”, the Potency [18] was “inactive” and the Potency [19] was “inactive”.

In the case of `CC(C)CCCCCCCOC(=O)CCCCC(=O)OCCCCCCCC(C)C`, the Potency [1] was “inactive”, the Potency [2] was “inactive” and the Potency [3] was “inactive”. For the same compound, the Potency [4] was “inactive”, the Potency [5] was “inactive” and the Potency [6] was “inactive”. For the same compound, the Potency [7] was “inactive”, the Potency [8] was “inactive” and the Potency [20] was “inactive”. For the same compound, the Potency [10] was “inactive”, the Potency [11] was “inactive” and the Potency [12] was “inactive”. For the same compound, the Potency [13] was “inactive”, the Potency [14] was “inactive” and the Potency [15] was “inactive”. For the same compound, the Potency [16] was “inactive”, the Potency [18] was “inactive” and the Potency [19] was “inactive”.

— PubChem BioAssay (Tox21)
